Assay results taken from PubChem BioAssay AID504660 (National Center for Advancing Translational Sciences (NCATS), 2011).
Hit rate of the full screen: of about 360,000 compounds, about 3,700 (1%) were called active. This excerpt belongs to a sample that is enriched for actives. Values without a mark were called inactive. Rule as the data show it: active = activation above about 30%; inactive = the rest.
Also: 0% is about no effect.

Each compound was assayed against D(1A) dopamine receptor (Homo sapiens) (UniProt P21728) (assay: Allosteric Agonists of the Human D1 Dopamine Receptor: qHTS). Details: HEK293 T-REx D1 cells, calcium flux, agonist mode; at 2 µM; hits give high values.
Sequence of D(1A) dopamine receptor (Homo sapiens) (P21728 whole entry, looked up): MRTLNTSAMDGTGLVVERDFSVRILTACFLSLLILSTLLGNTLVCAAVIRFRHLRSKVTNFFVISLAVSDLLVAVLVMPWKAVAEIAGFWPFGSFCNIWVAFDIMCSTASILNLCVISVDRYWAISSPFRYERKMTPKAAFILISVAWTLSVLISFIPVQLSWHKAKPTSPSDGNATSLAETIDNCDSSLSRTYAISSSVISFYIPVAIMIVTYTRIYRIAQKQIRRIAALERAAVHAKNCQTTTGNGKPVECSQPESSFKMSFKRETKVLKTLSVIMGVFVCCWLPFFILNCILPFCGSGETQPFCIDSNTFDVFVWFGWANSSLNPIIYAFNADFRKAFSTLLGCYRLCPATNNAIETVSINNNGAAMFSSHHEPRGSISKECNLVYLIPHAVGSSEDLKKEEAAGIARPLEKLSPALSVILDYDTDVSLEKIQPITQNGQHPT
Method in brief: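 Agonism was scored from calcium flux recorded over 180 s (1 read/s) after pintool compound addition, following a 10-cycle baseline. Cells were inducible force-coupled HEK293 TREx D1, plated overnight at 30 C and loaded with no-wash calcium dye.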
Work on `CCOc1cc(CNC(=O)c2sc3ncnc(N(C)C4CCCCC4)c3c2C)ccc1OC` yielded an activation of 2.38%. For `Cc1ccc(CNC(=O)c2cccc3c2C(=O)c2ccc(N4CCC(C)CC4)cc2S3(=O)=O)cc1`, the activation was 179% (active). `COc1ccc(-n2c(=O)c3sc4ccccc4c3n(CC(=O)Nc3cccc(C)c3)c2=O)cc1` was tested, and the activation was 8.8%. Work on `Cc1ccccc1OCc1ccc(-c2nc(C#N)c(N3CCCCC3)o2)o1` yielded an activation of 1.07%. Compound `Cc1ccc(CNC(=O)c2ccccc2CCc2ccccc2)cc1` has an activation of 4.45%. For `COc1cccc(NC(=O)C(=O)NCC(c2ccc3c(c2)OCO3)N2CCN(C)CC2)c1` (stereo unspecified), the activation was 5.73%. `COc1ccc(-c2nc3scc(CCNS(=O)(=O)c4cc(F)ccc4OC)n3n2)cc1OC` was tested, and the activation was -4.62%. For `CC1=C(c2ccc(C)cc2)S(=O)(=O)NC1=NCCCN1CCN(c2cc(C)ccc2C)CC1`, the activation was 6.19%. For `O=C(Cc1ccc(S(=O)(=O)N2CCOCC2)s1)NCCC(c1ccccc1)c1ccccc1`, the activation was 2.27%. `COc1cc(CNC2CCCCC2)c(Br)cc1OC1CCCC1` showed an activation of 10.2%. In the case of `COc1ccc(C(=O)Nc2cccc(C(=O)OCc3cc(=O)n4c5c(sc4n3)CCCC5)c2)cc1`, the activation is reported as 0.659%. With `Cc1nn(C)c(C)c1Sc1ccccc1N` the activation was 37.1% (active). For `Cc1ccc(C)c(N2CCN(Cc3nnc(-c4ccccc4)o3)CC2)c1`, the activation was 6.92%. In the case of `COc1ccc(CCC(=O)NCCc2csc(-c3ccc(Cl)cc3)n2)cc1`, the activation is reported as 5.93%. Compound `CCOc1ccc(CNC(=O)C2CCCN(S(=O)(=O)N(CC)c3ccc(OCC)cc3)C2)cc1` (stereo unspecified) has an activation of -0.432%. For `Cc1c2cnn(-c3ccccc3)c(=O)c2c(C)n1C(C)C(=O)Nc1ccc(Br)cc1F` (stereo unspecified), the activation was 34.5% (active). `Cc1ccc(NC(=O)CSc2nc3c(c(=O)[nH]2)CN(Cc2ccc4c(c2)OCO4)CC3)cc1C` gave an activation of 2.15%. For `Cc1ccc(O)c(NC(=O)CCS(=O)(=O)c2nc(-c3ccc4c(c3)OCO4)cc(C(F)(F)F)n2)c1`, the activation was 5.29%. `Cc1cccc(N2CCN(C(=O)CCSCc3ccccc3F)CC2)c1C` showed an activation of 1.3%. Work on `O=C(NCCc1ccc(Cl)cc1)c1ccc2c(c1)N(Cc1ccc(F)cc1)C(=O)CS2` yielded an activation of -1.03%. Compound `COc1ccc(Cn2ccc3nc(C)c(C(=O)Nc4ccc(C)c(F)c4)cc3c2=O)cc1` has an activation of 2.43%. For `CN(C)CCCN(C(=O)c1ccc(S(=O)(=O)N2CCCCCC2)cc1)c1nc2ccc(Br)cc2s1`, the activation was 42.8% (active). In the case of `N=c1n(Cc2ccc(Cl)cc2)c2ccccc2n1CC(O)c1ccco1` (stereo unspecified), the activation is reported as 92.6% (active). With `Cc1ccc2[nH]cc(CCNC(=O)C3CCCCC3)c2c1` the activation was 5.96%. With `CC1CN(C(=S)Nc2ccc(Br)cc2Cl)CC(C)O1` (stereo unspecified) the activation was -0.955%. Compound `COC(=O)CNS(=O)(=O)c1ccc(Cc2ccc(S(=O)(=O)NCC(=O)OC)cc2)cc1` has an activation of 2.26%. In the case of `CCc1cc(C(=O)c2ccc(OC)cc2)c(NC(=O)CN2CCN(C)CC2)s1`, the activation is reported as 32.2% (active). Compound `Cc1ccc(-c2nn(CCC(=O)Nc3ccc(OC(F)(F)F)cc3)c(=O)c3ccccc23)cc1` has an activation of 1.41%. `O=c1c(-c2ccc(Cl)cc2)[n+]([O-])c2ccccc2n1OCc1nc2ccccc2[nH]1` was tested, and the activation was -0.955%. For `COc1ccc2cc(-c3nc(Cl)c4c5c(sc4n3)CC(C)CC5)c(=O)oc2c1` (stereo unspecified), the activation was 8.22%. `Cc1cc(OCC(=O)Nc2ncn[nH]2)c(C)c(C)c1Br` gave an activation of 1.36%. With `COc1cc(=O)[nH]c(=O)n1C(=O)Cc1ccccc1` the activation was 3.4%. Compound `O=C(Nc1ccc2c(c1)OCO2)c1cc(-c2cccc(Cl)c2)on1` has an activation of -1.41%. `Cc1cccc(NC(=O)N2CCCCCC2)c1C` gave an activation of 0.571%. Compound `Cc1ccc(Cl)cc1NC(=O)/C(C#N)=C\c1cn(Cc2ccc(F)cc2)c2ccccc12` has an activation of 6.19%. `N#Cc1c(-c2cccs2)nc(SCC(=O)c2ccc(Br)cc2)[nH]c1=O` was tested, and the activation was 27.1%. For `O=C(CCCN1CCc2[nH]c3ccc(F)cc3c2C1)c1ccc(F)cc1`, the activation was 56.3% (active). `COc1cccc(CNCCc2c[nH]c3ccccc23)c1OCc1ccccc1F` gave an activation of 18.2%. With `Cc1cccc(NC(=O)N2CCN(C)c3ncccc32)c1C` the activation was 33.9% (active). Work on `Fc1ccccc1Cn1cnc(NC(=S)NCCc2ccccc2)n1` yielded an activation of 1.4%. Work on `CCCCN(CC)C(=O)c1c[nH]c2ccc(S(=O)(=O)Nc3cccc(OC)c3)cc2c1=O` yielded an activation of 1.98%. Compound `CCOc1ccc(N(CC)C(=O)C2CCN(S(=O)(=O)c3cccc4nonc34)CC2)cc1` has an activation of 0.273%. `Cn1c(=O)c2c(nc(SCC(=O)Nc3ccc(F)cc3)n2Cc2ccc(Cl)cc2)n(C)c1=O` was tested, and the activation was -0.966%. `CCOc1ccc(N(CC)S(=O)(=O)N2CCCC(C(=O)NCc3ccc(SC)cc3)C2)cc1` (stereo unspecified) gave an activation of 15.3%. `CCOC(=O)c1cc(NC(=O)c2ccc(Cl)cc2)c(=O)oc1-c1ccccc1` showed an activation of 3.05%. With `CCOC(=O)c1cc2ccccc2nc1C` the activation was 31.8% (active). Compound `COc1cccc(NC(=O)N2CCN(C(=O)c3nsc4ccccc34)CC2)c1` has an activation of 10.2%. `O=C(CSc1ncc(CO)n1Cc1ccc(Cl)cc1)NCc1ccc(F)cc1` showed an activation of -0.41%. In the case of `CCc1ccc(-c2nn(-c3ccccc3)cc2CSC(=N)N)cc1`, the activation is reported as 47.5% (active). `CC(C)(c1ccccc1)c1ccc(OCCN2CCCC2)cc1` was tested, and the activation was 35.8% (active). `Fc1cnc(N2CCOCC2)nc1NCc1ccccc1` was tested, and the activation was 1.23%. `COc1ccc(CNC(=O)Cn2nnc(-c3ccc(S(C)(=O)=O)cc3)n2)cc1` showed an activation of -0.202%. With `CCCn1c(=N)n(CC(O)COc2ccccc2OC)c2ccccc21` (stereo unspecified) the activation was -0.594%. In the case of `COc1ccc(-c2ccc(CNCCCN3CCOCC3)o2)cc1Cl`, the activation is reported as 3.69%. `Cn1c(=O)c2c(SCC(=O)N3CCc4ccccc43)nc(-c3ccc(Cl)cc3)nc2n(C)c1=O` gave an activation of 0.75%. In the case of `CC(C)(C)CC(C)(C)NCC(O)COCCOc1ccc(Br)cc1` (stereo unspecified), the activation is reported as 171% (active). `CCOc1cccc2cc(-c3cn4c(n3)sc3cc(C)ccc34)c(=O)oc12` gave an activation of 0.779%. For `CCOc1ccc2nc(N3CCCC(C(=O)Nc4cc(C)ccc4C)C3)sc2c1` (stereo unspecified), the activation was -0.891%. `CCNS(=O)(=O)c1cc(-c2nnc(Nc3cccc(C(F)(F)F)c3)c3ccccc23)ccc1C` gave an activation of 4.19%. Work on `O=C(NC(=S)Nc1ccc(Cl)cc1Cl)C1CC1` yielded an activation of 1.23%. `COc1ccc(Cl)cc1S(=O)(=O)Nc1cccc(C(=O)O)c1` was tested, and the activation was 2.88%. `COc1ccc(C(=O)CN2C(=O)NC(C)(c3ccc(C)cc3)C2=O)cc1OC` (stereo unspecified) showed an activation of 26.6%. In the case of `CC(NC(=O)c1cc(-c2ccccc2)on1)c1ccccc1` (stereo unspecified), the activation is reported as 94.3% (active). For `Cc1ccc(OC(=O)CSc2nnc(-c3cccs3)o2)cc1`, the activation was 1.31%. `Cc1oc(-c2ccccc2)nc1Cn1c(SCc2cccc(C(F)(F)F)c2)nc2cccnc21` gave an activation of 3.89%. `O=C(N1CCOCC1)N1CCOCC1` was tested, and the activation was 2.44%. `N#CN1CCC(NC(=O)c2ccc(F)cc2)CC1` showed an activation of 3.29%. `CSc1ccc(CCNC(=O)c2ccc3c(c2)nc2n3CCOC2)cc1` showed an activation of 0.926%. For `CC(=O)c1ccc(OCC(O)CN2CCN(S(=O)(=O)c3cccc(Br)c3)CC2)cc1` (stereo unspecified), the activation was 0.785%. For `COc1ccc(-c2c3c(=O)n(C)c(=O)n(C)c3c3c(C)nc4ccccc4n23)cc1`, the activation was -0.834%. Work on `O=C(CCS(=O)(=O)c1ccccc1)N(Cc1cccnc1)c1nc2c(F)cccc2s1` yielded an activation of 7.8%. `COc1cccc2cc(-c3nc(Cl)c4c5c(sc4n3)CC(C)CC5)c(=O)oc12` (stereo unspecified) was tested, and the activation was -0.914%. For `COc1cc(NS(=O)(=O)c2cccs2)cc(OC)c1`, the activation was -0.545%. `Cc1ccc(C)n1-c1nnc(N2CCC(C(=O)NCc3ccc(F)cc3)CC2)s1` showed an activation of 2.04%. With `CCCc1nc2c(c(=O)c3ccccc3n2C)c(=O)n1C1CCCCCC1` the activation was 190% (active). In the case of `CCOC(=O)N1CCc2c(sc3c2c(=O)n(Cc2ccccc2)c(=O)n3CC(=O)Nc2cccc(C)c2)C1`, the activation is reported as 47.3% (active). Work on `O=C(/C=C/c1ccccc1)Nc1cc(-c2nc3cc(Cl)ccc3o2)ccc1Cl` yielded an activation of -1.26%. `Cc1ccc(OCC(=O)Nc2ccc(OCc3cc(=O)n4c(C)csc4n3)cc2)cc1C` showed an activation of 5.64%. In the case of `Cc1cc(OCCN2CCCC2)ccc1C(C)C`, the activation is reported as 2.99%. Work on `CCOC(=O)c1cc2c(=O)n3ccccc3nc2n(CCCOC)c1=NC(=O)C(C)Oc1ccccc1` (stereo unspecified) yielded an activation of -0.224%. With `CCOc1ccc(CN2CCN(Cc3c[nH]c4ccccc34)CC2)cc1` the activation was 33.4% (active). For `CCOc1ccc(N(Cc2ccccc2)C(=O)c2nc(S(C)(=O)=O)ncc2Cl)cc1`, the activation was 1.14%. With `O=C(CSc1nc2ccccc2nc1Cc1ccccc1)N1CCCCC1` the activation was 4.62%. For `Cc1noc2ncnc(NCc3ccccc3Cl)c12`, the activation was 21.4%. `CC(C)(C)c1ccc(Oc2ccc(N)cc2)cc1` gave an activation of 5.93%. `N#C/C=C(/c1ccc(F)cc1)N1CCOCC1` gave an activation of 5.96%.
